Screening data deposited in PubChem BioAssay by National Center for Advancing Translational Sciences (NCATS).
Shown are actives, neighbours in structure and some others; about 11% of the full set was active somewhere.
IMPase inh: cell-permeable inhibitors of inositol monophosphatase (IMPase). CHO-M1 cells, IP1 accumulation, HTRF TR-FRET ratio. inhibition (IP1 accumulation), % at 46.1 µM. 120,000 tested, under 10 active. AID 901; active means well fitted curve in the direction sought with a large enough effect in the signal ratio, not every such curve was filed as active; inconclusive means small, poorly fitted or top-dose-only effect, or a change in a side signal; inactive means no such curve, though single readings can be large or run the other way; the % refers to the signal ratio;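 further: cells stimulated with carbachol in lithium chloride buffer; plate controls were DMSO basal wells for no effect and reference inhibitor wells for full effect; higher means more IMPase inhibition seen as more IP1 and lower FRET ratio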
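Cellular IMPase inhibition is scored as a rise in cytosolic IP1, detected by competitive TR-FRET between d2-labelled IP1 and a europium anti-IP1 antibody. M1-expressing CHO cells were stimulated with carbachol for 30 min at 37C, with lithium (50 mM LiCl) present in the buffer.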
12-hLO inh: blocks human 12-lipoxygenase activity | P18054 | purified 12-hLO, xylenol orange hydroperoxide absorbance | Potency, µM (titrated, usually from 57.1 µM), inactives show top-dose activity change, negative = inhibition, usual class: inhibitors | 150,000 compounds, 0.12% hits | AID 1452; further: potency means the concentration at half of the fitted maximal effect; nearly all actives have a fitted effect of over 55% in size
Target sequence (P18054 whole entry, looked up): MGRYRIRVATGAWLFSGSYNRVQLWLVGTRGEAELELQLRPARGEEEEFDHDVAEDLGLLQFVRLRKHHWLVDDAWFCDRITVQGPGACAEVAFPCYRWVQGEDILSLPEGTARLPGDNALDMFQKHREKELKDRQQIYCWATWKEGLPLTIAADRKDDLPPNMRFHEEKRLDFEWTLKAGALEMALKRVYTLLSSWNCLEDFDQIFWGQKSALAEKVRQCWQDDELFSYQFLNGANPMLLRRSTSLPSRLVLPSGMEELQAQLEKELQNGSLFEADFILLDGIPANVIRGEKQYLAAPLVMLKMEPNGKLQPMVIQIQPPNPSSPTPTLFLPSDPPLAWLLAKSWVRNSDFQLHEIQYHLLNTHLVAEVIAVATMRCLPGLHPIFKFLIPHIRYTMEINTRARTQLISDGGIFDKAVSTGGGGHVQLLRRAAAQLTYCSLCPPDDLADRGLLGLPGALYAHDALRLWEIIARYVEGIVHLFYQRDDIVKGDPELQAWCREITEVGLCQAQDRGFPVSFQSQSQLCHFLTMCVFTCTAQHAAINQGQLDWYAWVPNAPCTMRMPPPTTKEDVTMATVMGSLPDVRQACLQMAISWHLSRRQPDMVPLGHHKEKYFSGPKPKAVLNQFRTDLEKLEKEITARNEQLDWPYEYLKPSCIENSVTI
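Purified human 12hLO (150 nM), preincubated 15 min with compound, then 40 uM arachidonic acid for 30 min, room temperature, Hepes pH 7.0 with 0.01% Triton X-100. Hydroperoxide detected by ferrous iron/xylenol orange; 573/405 nm absorbance ratio gives reaction progress.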
IMPase Li inh: membrane-permeable IMPase blocker, potentiated with lithium; CHO-M1 cells, IP1 TR-FRET (IP-One), carbachol + lithium; Potency, µM (highest dose often 59.4 µM), without a hit: at the highest dose activity, negative = IMPase inhibition, most hits filed as inhibitors; 210,000 compounds, 0.35% hits;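 further: IP1 builds up when IMPase is blocked and the TR-FRET signal falls; potency means the concentration at half of the fitted maximal effect; plate controls were basal vehicle for no effect and high inhibitor control for full effect; nearly all actives have a fitted effect of over 50% in size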
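IP1 accumulation measured by competitive TR-FRET in lysed CHO-M1 cells after 30 min compound exposure at 37C, with a small lithium addition to potentiate weak responses. Hill-equation AC50 from ratio and donor-channel data.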
PNC assembly inh: blocks assembly of the perinucleolar compartment. PC3M PTB-GFP, PNC prevalence imaging, 16 h; hits give low values. activity change (PNC), negative = inhibition, % at 10 µM. 140,000 compounds, 3.1% hits;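 active means readout at or below -70, meaning at least 70% loss of cells showing the perinucleolar compartment, a nuclear body marking cancer cells; inconclusive means readout between -30 and a set limit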;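 further: plate controls were DMSO wells for no effect and camptothecin positive control wells for full effect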
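Read-out is percentage of cells bearing a perinucleolar compartment, from automated 20x imaging of fixed, Hoechst-stained PC3M PTB-GFP cells. Cells were seeded 4 h, then exposed 16 h to compound (23 nl of library stock) in duplicate plates.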
ALDH1A1 inh: ALDH1A1 (human) enzyme inhibition; P00352; Purified ALDH1A1, NADH fluorescence, propionaldehyde substrate; Potency, µM (titrated, usually from 75.3 µM), for the others: at the highest dose activity, negative = inhibition, hits mostly inhibitors; 220,000 compounds, 7.3% hits; AID 1030; active means well fitted inhibition curve with a large enough effect, not every such curve was filed as active; inconclusive means small, poorly fitted or top-dose-only effect, or another doubt; inactive means no such curve, though single readings can be large or run the other way;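 further: potency means the concentration at half of the fitted maximal effect; plate controls were no enzyme wells and a reference inhibitor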
HPGD block: blocks human HPGD enzyme activity; purified HPGD, NADH fluorescence kinetic, PGE2 substrate; Potency, µM, for the others: at the highest dose activity change, negative = inhibition, hits mostly inhibitors; 150,000 compounds, 4.3% hits; AID 894; active means well fitted inhibition curve with a large enough effect, not every such curve was filed as active; inconclusive means small, poorly fitted or top-dose-only effect, or another doubt; inactive means no such curve, though single readings can be large or run the other way; further: potency means the concentration at half of the fitted maximal effect
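20 nM HPGD preincubated 15 min at room temperature with compound in 50 mM Tris-HCl pH 8, 0.01% Tween 20. Started with 1 mM NAD+ and 30 uM prostaglandin E2; NADH fluorescence (360/450 nm) read 5 times over 30-s intervals, last minus first.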
* hit, by the source's call; [ ] = dose if it differs, or a comment. Unless noted, the call rests on the fitted dose curve; in most records, active means well fitted curve in the direction sought with a large enough effect; inconclusive means small, poorly fitted or top-dose-only effect, or another doubt; inactive means no such curve, though single readings can be large; an effect the other way counts as inactive or inconclusive. Unless noted, on the % scale 0 is the no-effect control and ±100 the full control effect.

`CC1(C)OC(=O)C=C[C@@]2(C)C1C[C@@H](O)[C@]1(C)C2CC[C@@]2(C)C(c3ccoc3)OC(=O)[C@H]3O[C@]321` (stereo partly specified) gave IMPase Li inh 15.5%, ALDH1A1 inh -5.1% and HPGD block -5.2%.
Screening O=S(=O)(c1ccccc1)N1CCC2(CCN(Cc3ccncc3)CC2)CC1 returned 12-hLO inh -1.0%, IMPase Li inh 16.7%, ALDH1A1 inh -15.7% and HPGD block -8.2%.
`COCCN=C1Sc2nc3ccc(C)cc3cc2CN1Cc1ccco1` gave IMPase inh -4.6, 12-hLO inh -24.1%, IMPase Li inh 33.2%[38.3 µM], PNC assembly inh 8.7, ALDH1A1 inh 25.1µM* and HPGD block -20.0%.
For CC1(C)CC(=O)C2=C(C1)c1c(ccc3ccccc13)NC2c1cc([N+](=O)[O-])cc([N+](=O)[O-])c1O (stereo unspecified) the results were IMPase Li inh 21.7% and ALDH1A1 inh 11.2µM*.
O=C(O)c1ccccc1-c1ccccc1C(=O)Nc1ccc2c(c1)Cc1cc(F)ccc1-2 was read as 12-hLO inh -3.8%[11.4 µM], IMPase Li inh -2.7%, ALDH1A1 inh -3.7%[13.5 µM] and HPGD block -14.6%.
For N#C/C(=C\c1ccc(-c2ccc(C(=O)O)cc2)o1)C(=O)Nc1ccccc1C(=O)O the results were IMPase inh 0.8.
For C=CCc1ccc(OCCCN2CCCC(C)C2)c(OC)c1 (stereo unspecified) the results were IMPase inh 8.5, 12-hLO inh -5.0%, IMPase Li inh 55.9%[38.3 µM], PNC assembly inh inconclusive, ALDH1A1 inh 15.8µM* and HPGD block -11.1%.
For CC(C)(C)C(=O)Nc1nc2ccc(S(C)(=O)=O)cc2s1 the results were IMPase Li inh -0.5% and ALDH1A1 inh inconclusive.
COc1cccc(/C=N/n2c(-c3cccs3)n[nH]c2=S)c1 was read as IMPase inh -6.7, 12-hLO inh -20.8%, IMPase Li inh -7.3%[38.3 µM], PNC assembly inh 31.4, ALDH1A1 inh inconclusive and HPGD block 2.24µM*.
For COc1ccc(/C=C/C(=O)Nc2ccc(Cl)cc2Cl)cc1 the results were IMPase inh -1.6.
Screening Cc1ccc(C(=O)NCC2CCCO2)cc1N1CCCC1=O (stereo unspecified) returned IMPase inh -3.6, 12-hLO inh -1.3%, IMPase Li inh -9.7%[38.3 µM], PNC assembly inh 17.2, ALDH1A1 inh 0.1% and HPGD block 11.2µM*.
For COCCNC(=O)/C(C#N)=C/c1cc(C)n(-c2ccc(C)cc2)c1C the results were IMPase Li inh 16.5% and ALDH1A1 inh 5.62µM*.
For N#Cc1cccc(NC(=O)N2CC3(CCN(C(=O)c4cnccn4)CC3)C2)c1 the results were 12-hLO inh 3.4%, IMPase Li inh 3.5%, ALDH1A1 inh -6.1% and HPGD block -22.3%.
O=C(NCCCCCCNC(=O)c1cccs1)c1cccs1 was read as IMPase Li inh 2.1% and ALDH1A1 inh -2.5%.
COC(=O)c1c(C)oc2ccc(N(C(=O)c3ccncc3)S(=O)(=O)c3c(C)cc(C)cc3C)cc12 was read as IMPase inh -4.3.
For N#CC(c1ccncc1)(c1ncc(C(F)(F)F)cc1Cl)N1CCOCC1 (stereo unspecified) the results were IMPase Li inh 18.7% and ALDH1A1 inh 0.398µM*.
Screening CCn1c(SCC(=O)NCc2ccco2)nc2cccnc21 returned IMPase inh -5.1, 12-hLO inh 4.4%, IMPase Li inh -5.7%, PNC assembly inh 5.9, ALDH1A1 inh -14.4% and HPGD block inconclusive.
For Clc1ccccc1OCc1nnc(-c2ccccc2Br)o1 the results were IMPase inh 4.6, 12-hLO inh -3.7%, IMPase Li inh 4.2%[38.3 µM], PNC assembly inh -10.3, ALDH1A1 inh inconclusive and HPGD block 20µM*.
Screening Cc1ccc(C)c(/C(O)=C2/C(=O)C(=O)N(CCN3CCOCC3)C2c2ccco2)c1 (stereo unspecified) returned IMPase inh -6.4, 12-hLO inh -12.5%, IMPase Li inh -14.5%[38.3 µM], PNC assembly inh -29.3, ALDH1A1 inh 10µM* and HPGD block inconclusive.
Screening O=C(NC1CCCC1)C(c1ccncc1)N(C(=O)c1csnn1)C1CCCC1 (stereo unspecified) returned IMPase Li inh -1.5% and ALDH1A1 inh 12.6µM*.
Cc1ccc2nc(C)/c(=N\O)c(C)nc2c1 was read as IMPase inh -21.0, 12-hLO inh -0.4%, IMPase Li inh -3.8%[38.3 µM], PNC assembly inh 14.1, ALDH1A1 inh 8.9% and HPGD block -8.6%.
Cc1sc2nc(SCC(N)=O)n(-c3ccccc3)c(=O)c2c1C was read as IMPase Li inh 2.9% and ALDH1A1 inh 17.8µM*.
For Cc1ccc(O)c(C2=NNC(O)(C(F)(F)F)C2)c1 (stereo unspecified) the results were IMPase inh -5.4, 12-hLO inh -14.9%, IMPase Li inh 9.0%[38.3 µM], PNC assembly inh 26.9, ALDH1A1 inh 9.2% and HPGD block 25.1µM*.
For CC(C)CSc1n[nH]c(=S)s1 the results were IMPase Li inh 1.5% and ALDH1A1 inh 0.631µM*.
For Cc1ccc2cc(C(c3nnnn3C3CCCC3)N3CCN(c4ccccc4)CC3)c(=O)[nH]c2c1 (stereo unspecified) the results were IMPase inh 9.0, 12-hLO inh -17.9%, IMPase Li inh -5.1%[38.3 µM], PNC assembly inh -25.7, ALDH1A1 inh 8.91µM* and HPGD block -9.0%.
`CCOC(=O)c1cc(-c2ccc(OC(F)F)cc2)nc2nc(SC)[nH]c(=O)c12` gave IMPase inh -15.3, 12-hLO inh -0.1%, PNC assembly inh 10.2 and ALDH1A1 inh inconclusive.
`c1cncc(-c2cccnc2)c1` gave IMPase inh -1.6, 12-hLO inh 0.4%, IMPase Li inh 14.1µM*, PNC assembly inh 42.3, ALDH1A1 inh inconclusive and HPGD block -13.5%.
`Cc1ccc(C(=O)Nc2cc(-c3nc4ncccc4o3)ccc2C)c(C)c1` gave IMPase inh 1.1.
For COc1ccc(CCNc2nc(-c3sc(N)nc3C)cs2)cc1OC the results were IMPase inh -0.6, 12-hLO inh -1.9%, IMPase Li inh 27.0%[38.3 µM], PNC assembly inh -107.7*, ALDH1A1 inh inconclusive and HPGD block -10.0%.
